Screening data: PubChem BioAssay, National Center for Advancing Translational Sciences (NCATS)
An excerpt weighted towards active compounds, which were near 2.9% of everything screened.
DRD3 agonist: qHTS of D3 Dopamine Receptor Agonist: qHTS; AID 652048, 2013; D(3) dopamine receptor (Homo sapiens), P35462; D3R DiscoveRx beta-arrestin cells, luminescence, 90 min; max activation, %; 410,000 tested, 0.58% active; in the data active = max activation above about 30%
Target sequence (P35462 whole entry, looked up): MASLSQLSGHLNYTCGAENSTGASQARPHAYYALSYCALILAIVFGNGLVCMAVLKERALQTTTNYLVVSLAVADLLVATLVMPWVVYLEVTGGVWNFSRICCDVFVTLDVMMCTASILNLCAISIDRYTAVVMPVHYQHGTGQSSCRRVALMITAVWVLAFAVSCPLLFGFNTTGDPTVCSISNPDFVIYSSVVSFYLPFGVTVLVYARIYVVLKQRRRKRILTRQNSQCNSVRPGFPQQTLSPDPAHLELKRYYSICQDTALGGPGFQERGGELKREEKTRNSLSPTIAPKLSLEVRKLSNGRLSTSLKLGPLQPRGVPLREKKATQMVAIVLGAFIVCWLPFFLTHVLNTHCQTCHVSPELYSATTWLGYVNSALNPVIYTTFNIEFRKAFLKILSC
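Cells at 1500/well, incubated overnight, then treated with pinned compounds (dopamine as control) for 90 min at 37 degrees C. DiscoveRx reagent added for 30 - 60 minutes at room temperature; luminescence read.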
D3 antag: qHTS of D3 Dopamine Receptor Antagonist: qHTS; D(3) dopamine receptor (Homo sapiens), P35462; D3R cells, DiscoveRx beta-arrestin luminescence, antagonist mode; hits give low values; max response, negative = inhibition, %; 360,000 tested, 2.5% active; AID 652054, 2013; in the data active = max response below about -50%; inconclusive = no clear call, values can overlap the other calls
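Cells expressing the human receptor were seeded at 1500 cells/well, incubated overnight at 37 degrees C in 5% CO2, then exposed to library compounds with dopamine controls for 90 minutes at 37 degrees C before luminescent detection.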
a7 integrin act: qHTS for Activators of Integrin-Mediated Alleviation for Muscular Dystrophy; Potency, µM (top dose mostly 38.3 µM), actives largely listed as activators; alpha7betagal myoblasts, beta-gal FDG fluorescence, 48 h; 350,000 tested, 0.064% active; active = well fitted activation curve with a large enough effect; inconclusive = small, poorly fitted or top-dose-only effect; inactive = no such curve, though single readings can be large or run the other way; also: nearly all actives have a fitted effect of over 60% in size
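Alpha7betagal+/- myoblasts (passage 13) were plated 16-24 hr, then exposed to compounds (1:260 dilution of DMSO stock) for 48 hours at 37C. After MPER lysis, β-galactosidase reporter activity was read as FDG fluorescence (ex 480/em 540) after 30 minutes.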
Hits are given with their value; i = inactive; ? = inconclusive; nt = not tested or not shown; ! = not active in a repeat; [ ] = remark or other dose.

SMILES | DRD3 agonist | D3 antag | a7 integrin act
Cn1nccc1C(=O)Nc1sc2c(c1C#N)CCCC2 | i | i | ?
CCCCNC(=O)NC(C(=O)OC)C12CC3CC(CC(C3)C1)C2 (centres undefined) | i | -57 | i
CCOc1ccc2nc(S(=O)(=O)NC(=O)C3(C)CCN3C(=O)c3cccc(F)c3)sc2c1 (centres undefined) | i | i | nt
Cc1cc(C)n2nc(N)nc2n1 | i | i | i
COc1ccc(C(=O)N2CCCC(N3CCN(c4ccccc4OC)CC3)C2)c(OC)n1 (centres undefined) | i | i | i
CCCCSCCCNC(=O)CCCN1C(=O)c2ccccc2Sc2ncccc21 | i | i | i
Cc1ccc(N=Nc2ccc(O)c3ncccc23)cc1 | i | -118.5 | i
Cn1cccc1C(=O)NC(=O)COC(=O)CNS(=O)(=O)c1ccc(Br)cc1 | i | i | i
COc1ccc(N2CCN(CC(O)COc3ccc(C)c(C)c3)CC2)cc1 (centres undefined) | i | ? | ?
Cc1ccccc1NC(=O)Cc1nc(-c2c[nH]c(C(=O)N3CCCC3)c2)cs1 | i | i | i
Cc1ccc(CNC(=O)CNC(=O)c2ccc(C(C)(C)C)cc2)n1C | i | i | i
CCCC(=O)OCCNc1cc(Sc2nccn2C)c2nonc2c1[N+](=O)[O-] | i | -91.9 | i
Cc1cccc(NC(=O)c2ccccc2C(=O)Nc2cccc(C)c2)c1 | i | ? | i
O=C(NCCCN1CCc2ccccc2C1)Nc1ccc(Br)cc1 | i | -55 | i
CN(C(=O)CSc1cccc[n+]1[O-])c1ccccc1 | i | i | i
CC1(Oc2ccc(F)cc2)CCN(Cc2ccccc2OC(F)F)C1 (centres undefined) | i | i | nt
COc1ccc(NC(=S)N(CCN(C)C)C(C)c2ccco2)cc1Cl (centres undefined) | i | i | i
COc1cccc(COc2ccccc2C2Nc3ccc(Br)cc3C(=O)N2NC(=O)c2ccncc2)c1 (centres undefined) | i | -55 | i
Nc1cc(OCC(F)(F)F)cc([N+](=O)[O-])c1 | i | i | i
O=C(COc1ccc(Cl)cc1)N/N=C/CCc1ccccc1 | i | -60.0 | i
COC(=O)c1ccccc1NC(=O)CCCn1c(C)c2cnn(-c3ccccc3)c(=O)c2c1C | i | nt | nt
CSc1ncccc1C(=O)Nc1ccncc1 | i | i | i
CCCn1c2ccccc2c2cnn(CC(=O)NC3CCCCC3C)c(=O)c21 (centres undefined) | i | i | i
O=C1/C(=C\c2ccc(O)c(O)c2)SC(=S)N1Cc1ccccc1 | i | ? | i
Cn1cc(CN2CCc3ccccc3C2)c2ccccc21 | i | -94.8 | i
SMILES | DRD3 agonist | D3 antag | a7 integrin act
COCc1c(C(=O)OCc2nc3ccsc3c(=O)[nH]2)oc2ccccc12 | i | i | 1.1µM
COc1ccc(CC(CC(=O)O)C(=O)Nc2ccc(Cl)c(Cl)c2)cc1 (centres undefined) | i | i | ?
CCC(c1c(C)n(C)n(-c2ccccc2)c1=O)c1c(C)n(C)n(-c2ccccc2)c1=O | i | i | i
COc1nccc(NCc2ccccc2)c1C#N | i | i | 10µM
S=c1[nH]nc(-c2cccnc2)n1C1CCCCC1 | i | i | i
CCOC(=O)CSc1nc(C)cc(=O)[nH]1 | i | i | i[7.66 µM]
CCN(CC)S(=O)(=O)c1nnc(NC(=O)COc2ccc(Cl)cc2)s1 | i | nt | nt
COc1ccccc1N=c1scc(-c2ccc3c(c2)NC(=O)CO3)n1CC1CCCO1 (centres undefined) | i | -75 | i
CS(=O)(=O)c1ccc(Sc2nc3ccccc3[nH]2)c([N+](=O)[O-])c1 | i | ? | i
Cc1ccc(NC(=O)COC(=O)C2(C)CC2(Cl)Cl)cc1S(=O)(=O)N1CCOCC1 (centres undefined) | i | i | i
CSc1ncc(Cl)c(C(=O)N(Cc2ccc(C)cc2)C2CCS(=O)(=O)C2)n1 (centres undefined) | i | nt | nt
O=C(Cn1ncc(Cl)c(Cl)c1=O)c1ccc2c(c1)OCCO2 | i | -54.1 | i
O=C(Cc1nc(-c2cnccn2)no1)NNC(=O)Nc1ccccc1 | i | i | i
CCOC(=O)n1c(=O)oc2cc(S(=O)(=O)N3CCCCC3)ccc21 | i | i | i
O=C1NC(=S)N/C1=C/c1cccc([N+](=O)[O-])c1O | i | -74.8 | i
CC(C)(Oc1ccc(Cl)cc1)C(=O)Nc1cccc(S(=O)(=O)NC2=NCCC2)c1 | i | i | i
Cc1cc(N)n2nc(C(F)(F)F)nc2n1 | i | i | i
COc1ccc(OC2C(=O)N(Cc3ccc(F)cc3)C2c2cc(OC)c(OC)c(OC)c2)cc1 (centres undefined) | i | i | i
COc1cc(C(=O)NCCOc2cc(C)ccc2C(C)C)cc(OC)c1OC | i | i | i
Cc1ccc(N=Nc2ccc(O)c3ncccc23)cc1C | i | -69.5 | i
CCOc1ccc(NC(=O)CN(C)C(=O)c2cc(-c3ccc(OC)cc3)nc3ccccc23)cc1OCC | i | i | i
OCCCN1CNC(=S)NC1 | i | i | i
CC(C)CC1NC(=O)c2cc3ccccc3cc2-n2c1nc1ccc(F)cc1c2=O (centres undefined) | i | -58 | i
CCCN1CCN(CCCNC(=O)c2ccc3c(c2)sc2nc(-c4ccc(OC)cc4)cn23)CC1 | i | nt | nt
CN1CCc2cc3c(c4c2[C@H]1[C@H](O)c1ccccc1-4)OCO3 | i | i | i
SMILES | DRD3 agonist | D3 antag | a7 integrin act
CC1(C(=O)NS(=O)(=O)C2CC2)CCCN(C(=O)c2ccc3ccccc3c2)C1 (centres undefined) | i | i | nt
COc1cc(Cl)ccc1OC1(C)CCN(Cc2ccc(SC)cc2)C1 (centres undefined) | i | -70 | nt
Cc1cccc(OCCC(=O)Nc2ccc(S(=O)(=O)N3CCCC3)cc2)c1 | i | i | i
Cc1ccc(OCCC(=O)Nc2ccc3c(c2)OCCCO3)cc1 | i | i | i
CCc1noc(C)c1C(=O)NNC(=O)c1ccc(N(CC)CC)cc1 | i | i | i
CN(C(=O)CSc1ncccn1)C1CCS(=O)(=O)C1 (centres undefined) | i | i | i
O=C1[C@H]2[C@@H](c3ccc(F)cc3)N3C(=O)N(c4cccc(Cl)c4)C(=O)[C@@]3(Cc3ccccc3)[C@H]2C(=O)N1C1CCCCC1 | i | ? | i
Cc1cc(Cl)cc(C)c1OCCOCCNCc1ccccc1 | i | -79.6 | i
Cc1ccc(NC(=O)CN2CCC(C(=O)c3ccc4c(c3)OCCO4)CC2)cc1 | i | -51.8 | i
COc1ccc(CCNc2ccc(N3C(=O)CC(C)C3=O)cc2[N+](=O)[O-])cc1OC (centres undefined) | i | i | i
CC1CCN(c2ccccc2NC(=S)NC(=O)c2ccco2)CC1 | i | i | i
Cn1c(=O)cc(SCC(=O)NCCN2CCN(c3ccccc3F)CC2)c2cc(Cl)ccc21 | i | -63 | i
Cc1ccc(NC(=O)c2cnc(N3CCN(c4ccccn4)CC3)c3ccccc23)c(Br)c1 | 43.6 | i | i
